High-throughput results as filed in PubChem.
DT40 TDP1 no CPT: qHTS for Inhibitors of human tyrosyl-DNA phosphodiesterase 1 (TDP1): qHTS in cells in absence of CPT | actives 15% (n = 420,000) | Potency, µM (titrated, usually from 46.2 µM), for inactives: at the top dose activity change, negative = growth inhibition, actives largely listed as inhibitors | DT40 Tdp1-/- hTDP1 cells, no CPT, ATP luminescence, 48 h; further: nearly all actives have a fitted effect of over 55% in size
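Chicken DT40 Tdp1-/- cells complemented with human TDP1, screened without camptothecin (DMSO vehicle only), 400 cells/well. Compounds pin-transferred, cells incubated at 37 °C for at least 48 hr. Growth read as ATP-dependent luminescence (CellTiter-Glo, 30 min at RT).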
HT1080 IDH1KD tx: kills HT-1080 cells with IDH1 knockdown. HT-1080 IDH1 knockdown viability, ATP luminescence, 48 h. Potency, µM (doses to about 46.1 µM), inactives show top-dose activity, negative = toxicity, hits mostly cytotoxic. actives 2% (n = 360,000);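 further: 0% = DMSO wells and -100% = cell-free medium wells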
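Luminescent ATP read-out (CellTiter-Glo, 10 min at room temperature) after 48 h compound exposure at 37 °C gave viability of IDH1-knockdown HT-1080 cells. Activity was normalised to DMSO and cell-free wells, then fitted as concentration-response curves.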
TDP1 cell CPT: DT40-hTDP1 cell growth loss with CPT. chicken DT40 Tdp1-/-;hTDP1 cells + 20 nM CPT, ATP luminescence, 48 h. Potency, µM (doses to about 46.2 µM), for the others: at the top dose activity change, negative = growth inhibition, most hits filed as inhibitors. actives 12% (n = 420,000). AID 686979; further: nearly all actives have a fitted effect of over 55% in size
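Chicken DT40 Tdp1-/- cells complemented with human TDP1, 400 cells/well, exposed to compounds plus 20 nM camptothecin for at least 48 h at 37 C; viability read as ATP content by CellTiter-Glo luminescence.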
KB-3-1 tox: KB-3-1 parental cell cytotoxicity | KB-3-1 viability, CellTiter-Glo ATP luminescence, 72 h | Potency, µM (top dose mostly 46.1 µM), most hits filed as cytotoxic | actives 1.4% (n = 400,000); further: nearly all actives have a fitted effect of over 60% in size
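Luminescent ATP read-out (CellTiter-Glo) measures survival of drug-naive KB-3-1 cells after 72 h compound exposure at 37 °C. Titration series was screened from lowest to highest concentration, with DMSO vehicle plates as background controls.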
KB-V1 MDR tox: kills drug-selected multidrug resistant KB-V1 cells; Potency, µM (highest dose often 46.1 µM), hits mostly cytotoxic; KB-V1 MDR cells viability, CellTiter-Glo, 72 h; actives 3.4% (n = 400,000); AID 1347076; further: nearly all actives have a fitted effect of over 60% in size
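qHTS viability screen in drug-selected KB-V1 MDR cells: 72 h compound treatment at 37 degrees C, ATP luminescence end point.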
HT1080NT lethal: kills 2HG-producing HT-1080-NT fibrosarcoma cells. actives 1.6% (n = 360,000). HT-1080-NT fibrosarcoma viability, CellTiter-Glo ATP luminescence, 48 h. AID 686970. Potency, µM (doses to about 46.1 µM), for inactives: at the highest dose activity, negative = less viability, hits mostly cytotoxic;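 further: NT is the 2HG producing partner of a matched IDH1 knockdown line; 0% = DMSO-treated cells and -100% = media-only wells without cells; nearly all actives have a fitted effect of over 55% in size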
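750 cells/well, RPMI + 5% FBS; 2 h settle, compound pin-transfer, 48 h at 37 degrees C. CellTiter-Glo 10 min RT, luminescence. Normalized to DMSO and media-only wells.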
An asterisk follows results filed as active; i = inactive; ? = inconclusive; nt = no result given; ! = a repeat was not active; [ ] = dose if it differs, or a comment. Most compounds without a hit are left out; they make up all but 19% or so of the library. The call rests on the fitted dose curve; in most records, active means well fitted curve in the direction sought with a large enough effect; inconclusive means small, poorly fitted or top-dose-only effect, or another doubt; inactive means no such curve, though single readings can be large; an effect the other way counts as inactive or inconclusive. Unless noted, on the % scale 0 is the no-effect control and ±100 the full control effect; potency means the concentration at half of the fitted maximal effect.

SMILES	DT40 TDP1 no CPT	HT1080 IDH1KD tx	TDP1 cell CPT	KB-3-1 tox	KB-V1 MDR tox	HT1080NT lethal
COC(=O)c1cnn(-c2nc(OC)cc(OC)n2)c1C	?	1.7%	-13.1%	i	16.4µM*	-2.6%
CC1CCCN(CC(O)COc2ccc(Cl)cc2)C1 (configuration not stated)	-11.7%	-20.1%	-10.7%	i	i	4.6%
COc1ccc(CC(=O)Nc2c(C(=O)N3CCN(c4ccccc4OC)CC3)oc3ccccc23)cc1OC	23.1µM*	-14.0%	?	?	i	-14.2%
NC1=NC[C@H](c2ccccc2)N1CCc1cccc(F)c1	13µM*	-4.1%	16.4µM*	i	i	-2.2%
CCn1c(=O)cc(SCC(=O)Nc2ccc(OC)c(OC)c2)c2ccccc21	23.1µM*	-7.4%	18.4µM*	i	i	-5.8%
CCNC(=S)N1CCC(C(=O)c2ccc(Cl)cc2)CC1	?	4.5%	?	i	i	2.1%
CCOC(=O)N1CCC(NC(=O)c2cc(S(=O)(=O)NCCc3ccccc3)ccc2F)CC1	?	-6.1%	?	i	?	-5.8%
Cn1c(/C(C#N)=C/C2CC=CCC2)nc2ccccc21 (configuration not stated)	?	?	?	i	i	?
Cc1ccc(-c2cc(C(=O)Nc3nccs3)c3ccccc3n2)c(C)c1	13µM*	4.3%	13µM*	i	13µM*	-3.3%
CC(C)c1nccn1S(=O)(=O)c1cccc([N+](=O)[O-])c1	-2.0%	2.4%	-0.8%	i	i	-1.2%
CCCOc1ccc(C(=O)NNC(=S)NC(C)=O)cc1	3.26µM*	7.08µM*	2.59µM*	16.4µM*	i	7.08µM*
CCOC(=O)[C@H](CCc1ccccc1)N[C@H]1CCc2ccccc2N(CC(=O)O)C1=O	21.1µM*!	-1.3%	?	i	i	19.0%
CCOC(=O)C1(Cc2cccc(OC)c2)CCN(Cc2cccc(OC)c2OC)CC1	18.4µM*	?	?	i	?	?
CSCCC(NC(=O)C1CCCCC1)C(=O)Nc1ccc(F)c(Cl)c1 (configuration not stated)	-26.9%	nt	?	i	i	nt
O=C(c1ccco1)N1CCN(c2ccc(Cl)c(Cl)c2)CC1	14.6µM*	-12.1%	20.6µM*	i	?	-4.3%
CCN(CC)CCNC(=O)c1sc2nc(C)cc(C)c2c1-n1cccc1	?	nt	?	i	i	nt
CCOc1cc(CNCc2ccccc2)ccc1OCc1ccc(Cl)cc1	5.8µM*	?	23.1µM*	?	i	14.6µM*
O=C(/C=C/c1ccccc1)NC(NC(=S)Nc1cccc(O)c1)C(Cl)(Cl)Cl (configuration not stated)	18.4µM*	?	?	?	?	?
CC#CC[N+](C)(C)CCCCCCCCCC	1.84µM*	?	2.31µM*	5.8µM*	i	-27.0%
Cc1ccc(S(=O)(=O)N2CCCC2=O)c(C)c1N(C)S(C)(=O)=O	16.6%	11.6%	-6.6%	i	?	17.1%
CC(C)Sc1nnc(Cn2c(=O)sc3ccccc32)n1-c1ccccc1	?	5.7%	?	i	i	14.5%
Cc1cc(F)ccc1NC(=O)CN1C(=O)CCc2cc(S(=O)(=O)N3CCOCC3)ccc21	3.5%	nt	6.5%	i	i	nt
COc1ccc(/C=C2\SC(=O)N(CCNC(=O)C3=COCCO3)C2=O)cc1	1.3µM*	7.31µM*	1.3µM*	2.91µM*	2.59µM*	7.31µM*
Cc1c(CNC(=O)c2c([N+](=O)[O-])cnn2C)cnn1C	9.8%	-1.6%	11.4%	i	i	6.1%
CCC(C)[C@H]1CN=C(N)N1CC1CCCCC1 (some centres not stated)	2.31µM*	-8.4%	2.59µM*	?	i	-5.1%
SMILES	DT40 TDP1 no CPT	HT1080 IDH1KD tx	TDP1 cell CPT	KB-3-1 tox	KB-V1 MDR tox	HT1080NT lethal
CC(C)C[C@@H](CSc1ccc(Br)cc1)N1CCN(C)CCC1=O	?	-4.0%	?	i	i	-2.7%
CCOc1ccc(-n2nc(CO)c(C(=O)NCC(C)O)n2)cc1 (configuration not stated)	6.3%	nt	11.5%	nt	nt	nt
COc1ccc(NC(=O)C2(C)Cc3c(-c4ccc(NC(C)=O)cc4)ccnc3O2)cn1 (configuration not stated)	?	?	20.6µM*	?	i	?
COc1ccccc1NC(=O)CCc1nc(-c2cccs2)no1	-17.3%	17.5%	-2.3%	i	i	7.0%
Cc1ccc(S(=O)(=O)NNC(=O)c2cnn(-c3ccccc3)c2-n2cccc2)cc1	1.46µM*	12.0%	1.64µM*	i	i	9.6%
O=C(c1n[nH]c2c1CCCC2)N1CCOc2ccc(C(O)C(c3ccccc3)c3ccccc3)cc2C1 (configuration not stated)	?	nt	19.4%[9.04 µM]	nt	nt	nt
Cc1cc(NC(=O)/C=C/c2ccccc2Cl)n(-c2nc3ccccc3[nH]2)n1	10.3µM*	-26.0%	?	?	?	?
CC1=[N+](C)c2ccc3ccccc3c2C1(C)C	2.31µM*	-3.0%	2.59µM*	?	?	-16.9%
CCN(c1ccccc1)c1nnc(NC(=O)Nc2cccc(Br)c2)s1	?	nt	?	i	i	nt
CC(=O)Nc1ccc(C(=O)N2CCCC(c3cc(C(=O)Nc4ccccc4Cl)no3)C2)cc1 (configuration not stated)	?	17.6%	?	i	i	?
Cc1ccc2occ(CC(=O)Nc3ccc(S(=O)(=O)N4CCC(C)CC4)cc3)c2c1	?	nt	?	i	?	nt
Cc1nnc(C)c2c(C)n(C(c3ccccc3)c3ccccc3)c(C)c12	?	?	?	i	?	5.7%[9.24 µM]
O=C(N/N=C\c1ccc(Cl)s1)C1COc2ccccc2O1 (configuration not stated)	9.2µM*	?	?	?	?	?
CCN(CC)c1ccc(NC(=O)C(C)C)cc1	20.3%	16.9%	-25.4%	i	i	16.6%
O=C(NCCCO)c1cc([N+](=O)[O-])cc2c1C=Cc1ccccc1O2	?	-1.3%	?	i	i	-1.9%
COc1ccccc1/C=C/C(=O)c1c2c(c(C)[nH]c1=O)CCCC2	?	?	?	i	?	4.47µM*
Cc1ccccc1N(CC(=O)NCCSc1ccccn1)S(=O)(=O)c1ccccc1	?	9.6%	-5.0%	i	i	-1.8%
CCCn1c(=O)c2ccccc2n2c(SCC(=O)c3cc(C)n(CCOC)c3C)nnc12	-28.6%	1.3%	-4.1%	i	i	-3.0%
